# Source: PubChem
# Shown are actives, neighbours in structure and some others; about 7.4% of the full set was active somewhere.
# FLuc counter: counter-screen for miR-21 project: firefly luciferase inhibitors or activators; P08659; purified FLuc, Km substrates, luminescence inhibition; Potency, µM (doses to about 57.5 µM), usual class: inhibitors; actives 6.9% (n = 360,000); AID 588342; also: nearly all actives have a fitted effect of over 55% in size
# Target sequence (P08659 whole entry, looked up): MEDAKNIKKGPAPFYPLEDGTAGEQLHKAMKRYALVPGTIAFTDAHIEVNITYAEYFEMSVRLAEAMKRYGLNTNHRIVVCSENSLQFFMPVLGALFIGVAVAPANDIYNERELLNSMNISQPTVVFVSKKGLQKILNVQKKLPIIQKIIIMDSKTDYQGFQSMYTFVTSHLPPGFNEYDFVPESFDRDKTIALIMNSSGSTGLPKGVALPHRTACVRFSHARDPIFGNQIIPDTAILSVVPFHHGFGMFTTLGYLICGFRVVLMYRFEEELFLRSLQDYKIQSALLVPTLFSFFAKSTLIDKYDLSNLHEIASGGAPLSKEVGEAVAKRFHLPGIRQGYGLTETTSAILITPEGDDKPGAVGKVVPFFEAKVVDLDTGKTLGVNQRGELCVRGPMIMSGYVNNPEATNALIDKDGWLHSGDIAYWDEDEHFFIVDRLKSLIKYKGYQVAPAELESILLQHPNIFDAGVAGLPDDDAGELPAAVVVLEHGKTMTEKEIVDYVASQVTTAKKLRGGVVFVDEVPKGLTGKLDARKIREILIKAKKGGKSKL
#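 Purified P. pyralis luciferase (10nM final) with 10uM D-luciferin and 10uM ATP (Km levels) in 50mM Tris acetate pH 7.5, 10mM Mg acetate, 0.01% Tween-20, 0.05% BSA; qHTS 6-point titration, ~60 µM downward; luminescence read.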
# NPC1 promoter act: activates the NPC1 promoter. AID 485313. Huh7 NPC1 promoter luciferase reporter, 24 h. Potency, µM (highest dose often 9.22 µM), most hits filed as activators. actives 2.4% (n = 320,000); also: nearly all actives have a fitted effect of over 60% in size
#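 Luminescence read-out of NPC1 promoter-driven luciferase in stably transfected Huh7 cells; compounds delivered in DMSO and left 24 h at 37C, 5% CO2, qHTS titration format.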
# ELG1 genotox: inducers of genotoxicity in HEK293T ELG1-luciferase cells | HEK293T ELG1-luciferase reporter, luminescence, 16 h | Potency, µM (top dose mostly 46 µM), usual class: activators | actives 1.3% (n = 330,000) | AID 504466; also: nearly all actives have a fitted effect of over 60% in size
#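 After overnight (16 hr) compound treatment at 37 °C, ELG1-luciferase HEK293T cells were lysed with ONE-Glo; luminescence quantified 30 min later at room temperature.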
# SMN2 splice enh: enhancers of SMN2 splice variant expression | HEK293 SMN2-luciferase splicing reporter, luminescence, 30-36 h | Potency, µM (highest dose often 46.1 µM), usual class: activators | actives 2.8% (n = 210,000) | AID 1458; also: nearly all actives have a fitted effect of over 55% in size
#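 qHTS luciferase splicing reporter: luminescence rises when SMN2 exon 7 is included in transfected HEK293 cells. Compound exposure lasted 30-36 h at 37C, with 4.5 mM final sodium butyrate as control, followed by a ONE-Glo read.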
# Rab9 promoter act: Rab9 promoter activation; Huh7 Rab9 promoter-luciferase reporter, luminescence, 24 h; Potency, µM (highest dose often 9.22 µM), usual class: activators; actives 2.8% (n = 320,000); AID 485297; also: nearly all actives have a fitted effect of over 60% in size
#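 Luminescence read-out: Huh7 cells stably expressing Rab9-luciferase, treated 24 h with compound at 37 °C, then lysed with luciferase reagent for 10 min at ambient before reading.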
# A number is an active result; 0 = inactive; ? = inconclusive; - = no result given; [ ] = another dose, or the depositor's remark. Calls follow the shape of the dose curve; as a rule, active = well fitted curve in the direction sought with a large enough effect; inconclusive = small, poorly fitted or top-dose-only effect, or another doubt; inactive = no such curve, though single readings can be large; an effect the other way counts as inactive or inconclusive.
SMILES,FLuc counter,NPC1 promoter act,ELG1 genotox,SMN2 splice enh,Rab9 promoter act
O=C(c1cc(-c2ccncc2)nc2ccc(Br)cc12)N1CCN(c2ccccn2)CC1,17µM,-,-,0,-
Cc1ccc(/C=N/n2c(-c3ccco3)n[nH]c2=S)cc1,0,0,0,-,0
Cc1cccc(-c2nnc3n2N=C(c2ccccc2)CS3)c1,0,0,0,0,0
O=C(Nc1ccccc1)Nc1ncc([N+](=O)[O-])s1,1.51µM,?,?,3.98µM,?
CC(C)CCn1c(CN2CCN(c3cccc(Cl)c3)CC2)nc2c1c(=O)n(C)c(=O)n2C,0,0,0,-,0
CS(=O)(=O)c1ccc2nc(NC(=O)C3COc4ccccc4O3)sc2c1 (stereo not drawn),11µM,0,0,-,0
Cc1ccc(S(=O)(=O)NCC(=O)N(CC(=O)NCC2CCCO2)Cc2ccco2)cc1 (stereo not drawn),0,0,0,-,0
Cc1cc(-c2nnco2)c(C)n1-c1ccc(F)cc1,17µM,0,0,0,0
O=C(CCn1nnc2ccccc21)N/N=C\Cc1ccccc1,0,0,0,0,0
CC(=O)c1sc(NC(=O)c2ccc(Cl)cc2)nc1C,?,3.2µM,?,-,1.4µM
COc1ccc(NC(=O)c2ccc(F)c(F)c2)c2ccccc12,0,0,0,-,0
COc1ccc(S(=O)(=O)N2CCN(c3ccc(F)cc3)CC2)cc1C(=O)N1CCOCC1,0,0,0,-,0
Clc1ccc(/C=C/c2nc3ccccc3[nH]2)c(Cl)c1,0.067µM,0.71µM,?,0.56µM,0.4µM
CCOC(=O)c1sc(NC(=O)COc2ccc3c(c2)OCO3)nc1C,0,0,0,-,0
Fc1cccc(CSc2ccc(-c3ccc4c(c3)OCO4)nn2)c1,10.7µM,0,0,?,0
O=C(Nc1ccccn1)c1cccc(S(=O)(=O)N2CCc3ccccc3C2)c1,0,0,0,-,0
O=C(Nc1nccs1)c1ccc(N2C(=O)C3CCCCC3C2=O)cc1 (stereo not drawn),21.3µM,0,?,0,0
COC(=O)CCC(=O)c1oc2ccccc2c1NC(=O)CCCN1C(=O)c2ccccc2C1=O,0,0,0,0,0
Cc1nc2nc[nH]n2c(=O)c1NS(=O)(=O)c1ccc(Br)cc1,?,-,-,0,-
CC[C@]1(C(=O)OC)[C@H]2C(=O)N(Cc3ccccc3)C(=O)[C@H]2[C@H]2CN=C(SC)N21,-,-,0,-,-
O=C(/C=C/c1cccc(F)c1)Nc1nccs1,9.5µM,2µM,?,11µM,1.8µM
COC(=O)c1sccc1NC(=O)c1ccncc1,0,0,0,0,0
COc1cccc(/C=C2\Oc3cc(OC(=O)N4CCOCC4)ccc3C2=O)c1,6µM,0,0,-,0
COc1ccc2cc(CCOC3CCCCO3)ncc2c1 (stereo not drawn),2.7µM,0.32µM,?,-,0.5µM
CCOc1ccc(-c2cc(C(=O)NCCCN3CCCC3)c3ccccc3n2)cc1,12µM,0,0,-,0
SMILES,FLuc counter,NPC1 promoter act,ELG1 genotox,SMN2 splice enh,Rab9 promoter act
CN(C)CCNc1ncnc2c1cnn2-c1cccc(Cl)c1,24µM,-,-,-,-
CC(C)c1ccc(NC(=O)C(c2ccccc2)N2CCOCC2)cc1 (stereo not drawn),?,0,0,0,0
CSc1cccc(N2C(=O)C3CCCN3C2=S)c1 (stereo not drawn),0,0,0,-,0
Cn1c(-c2ccccc2)cc2c3no[n+]([O-])c3ccc21,13µM,?,0,0,0
Cn1c(=O)n(C)c2cc(/C=C3/SC(=O)N(CC(=O)N4CCOCC4)C3=O)ccc21,0,0,?,0,0
OC1CCCN(c2c3c(nc4cc(-c5cccc(Cl)c5)nn24)CCC3)C1 (stereo not drawn),0,0,0,0,0
COc1ccccc1NC(c1ccc(Cl)cc1)c1nnc(-c2cccc(F)c2)o1 (stereo not drawn),?,-,-,0,-
Cc1ccc2c(COC(=O)C3=COCCO3)cc(=O)oc2c1,0.85µM,3.2µM,1.8µM,?,0.79µM
Cc1nc(-c2ccccc2)sc1C(N)=O,0,0,0,0,0
O=C(Nc1cccc(C(=O)O)c1)/C(=C\C=C\c1ccccc1)NC(=O)c1ccccc1,13.5µM,0,0,0,0
Cc1ccc(-c2ccc(=O)n(CC(=O)NCCC(C)C)n2)cc1,0,0,0,-,0
CC(C)(C)c1ccc(C(=O)NCCC(=O)NCc2cccs2)cc1,0,0,0,-,0
COC(=O)N1C2=C(c3ccccc3[C@@H]1CC(=O)Nc1ccc3cc4ccccc4cc3c1)[C@@H]1C(=O)N(c3ccccc3)C(=O)[C@@H]1[C@H](C)C2,-,-,-,0[9.22 µM],-
CC(=O)c1cccc(NC(=O)c2cc(C(C)C)on2)c1,6.7µM,0.63µM,9.2µM,?,4.5µM
CCOC(=O)Cc1nnc(NC(=O)CSc2nnc3c4ccccc4n(C(C)C)c3n2)s1,0,0,0,0,0
Cc1ccc(SCCSc2nc(N)cc(=O)[nH]2)cc1,?,0,0,-,0
O=C(NCc1ccccc1Cl)C1CCCN(C(=O)c2cnn(-c3ccc(F)cc3)c2-n2cccc2)C1 (stereo not drawn),0,-,-,-,-
Cn1c(=NC(=O)c2ccccc2[N+](=O)[O-])sc2cccc(F)c21,0.6µM,0.56µM,?,-,0.5µM
N#Cc1c(N)nc(N)nc1Nc1ccc(Br)cc1,6µM,1.3µM,9.2µM,-,1.4µM
Cc1onc(NC(=O)c2ccc(Cl)cc2Cl)c1Br,?,?,?,-,3.16µM
CCN1CCN(C(c2ccccc2)c2sc3nc(-c4ccco4)nn3c2O)CC1 (stereo not drawn),0,-,-,-,-
NC(=O)c1ccc(NC(=O)CSc2nnc(-c3ccc4c(c3)OCO4)o2)cc1,0,0,0,-,0
CCc1ccc(-c2cc(C(=O)N3N=C(C(F)F)CC3(O)C(F)F)c3ccccc3n2)cc1 (stereo not drawn),5.4µM,0,0,0,0
C=CCOc1ccccc1/C=N/NC(=O)c1ccc(Cl)cc1Cl,15µM,?,0,0,?
C(=N\Nc1nc(-c2ccccc2)cs1)/c1ccco1,2.7µM,2.8µM,?,14µM,3.2µM
SMILES,FLuc counter,NPC1 promoter act,ELG1 genotox,SMN2 splice enh,Rab9 promoter act
CCOC(=O)c1c(C)[nH]c(C(=O)OCc2ccccc2)c1C,2.1µM,1.3µM,1.8µM,-,0.63µM
COc1cccc(-c2cc(C(=O)Nc3nc4ccccc4s3)c3ccccc3n2)c1,17µM,0,0,0,0
Cc1c(OC(C)C(=O)NCC2CCC(C(=O)O)CC2)ccc2c(-c3ccccc3)cc(=O)oc12 (stereo not drawn),0,0,0,-,0
O=C(Nc1cccc2cccnc12)c1ccc(F)cc1,15µM,-,-,-,-
CC(C)CC(=O)Nc1ccc2oc(-c3cccnc3)nc2c1,13.5µM,?,?,?,?
Clc1ccccc1Cn1c(/C=C/c2ccco2)nc2ccccc21,11µM,0,0,0,0
COc1cccc(CNC(=O)c2sc3ncccc3c2-n2c(C)ccc2C)c1OC,0,-,-,-,-
COc1cc(CO)ccc1OCc1ccc(Cl)nc1,12µM,2.5µM,16µM,-,3.2µM
Cc1ccc(C2=N/C(=C\c3c(C)nn(-c4ccccc4)c3N3CCCC3)C(=O)O2)cc1,0,0,0,0,0
O=C1CC(c2nc3ccccc3[nH]2)CN1c1ccccc1 (stereo not drawn),0,0,0,0,0
CCOC(=O)C1CCN(C(=O)C2COc3ccccc3O2)CC1 (stereo not drawn),0,0,0,-,0
CC1CCN(c2oc(-c3ccc(COc4ccccc4)o3)nc2C#N)CC1,0,-,-,-,-
